Experimental data from PubChem BioAssay (NCI).
The panel holds about 79,000 compounds, 15% with a hit somewhere; the sample as a whole holds those more often. Cut-off read from the data, not from the text of the source: active = growth inhibition above about 70%; inactive = the rest.

Columns and labels:
[1] = NCI Yeast Anticancer Drug Screen. Data for the rad50 strain (AID 155);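 note: 0% = growth of vehicle-only cultures of the same strain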; conditions: S. cerevisiae rad50 strain growth inhibition; at 50.0 µM; hits give high values
Outline: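 A DNA repair-deficient yeast mutant serves as the test organism; compound-induced growth inhibition is calculated against vehicle-treated cells.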

[2] = NCI Yeast Anticancer Drug Screen. Data for the mec2-1 strain (AID 157); conditions: S. cerevisiae mec2-1 strain, at 50.0 µM, hits give high values
Outline: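 Cells of the genetically defined mec2-1 yeast strain are incubated with test compound. Inhibition of growth is calculated against vehicle-treated controls.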

[3] = NCI Yeast Anticancer Drug Screen. Data for the sgs1 mgt1 strain (AID 161);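 note: 0% = growth of cultures given vehicle only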; conditions: S. cerevisiae sgs1 mgt1 strain, at 50.0 µM, hits give high values
Outline: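 Mutant yeast exposed to compound; growth scored against vehicle-only wells.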

[4] = NCI Yeast Anticancer Drug Screen. Data for the cln2 rad14 strain (AID 165);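 note: 0% = growth equal to vehicle treated cultures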; conditions: S. cerevisiae cln2 rad14 strain, at 50.0 µM, hits give high values
Outline: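 The screen exposed genetically defined yeast (cln2 rad14) to test compounds and scored growth inhibition relative to vehicle-treated controls.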

[5] = NCI Yeast Anticancer Drug Screen. Data for the bub3 strain (AID 167); conditions: S. cerevisiae bub3 mutant strain, at 50.0 µM, hits give high values
Outline: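 Inhibition values come from growth of compound-treated mutant yeast normalised to vehicle-treated controls.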

[6] = NCI Yeast Anticancer Drug Screen. Data for the mlh1 rad18 strain (AID 175); conditions: S. cerevisiae mlh1 rad18 strain growth inhibition; at 50.0 µM; hits give high values
Outline: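 Compound-treated yeast growth, normalised to vehicle controls. Strain bears defined DNA repair mutations.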

Measured: growth inhibition

Cc1cccc(N2CCN(S(C)(=O)=O)CC2)c1
inactive: [1] 16.6% | [2] 6.85% | [3] 0.3% | [4] 18.4% | [5] 6.75% | [6] 5%

Oc1cccc2ccc[n+](CCc3ccccc3)c12
inactive: [1] 1.4% | [2] 9.15% | [3] 8.7% | [4] -13.5% | [5] -5.9% | [6] 31.6%

CC12CC(C/C1=N/O)C(C)(C)C2 (stereo unspecified)
inactive: [1] -4.3% | [2] 16.4% | [3] 1.55% | [4] 15.7% | [5] -7.65% | [6] 9.6%

O=[n+]1c(-c2ccccc2)c(-c2ccccc2)n([O-])c2cc3ccccc3cc21
inactive: [1] 28.7% | [2] 3.65% | [3] 12.2% | [4] -24.6% | [5] 6.05% | [6] 26.4%

O=c1[nH]c2nc3ccccc3c(=O)n2/c1=C/c1ccc(Cl)cc1
inactive: [1] -1.6% | [2] 18.2% | [3] 43.4% | [4] 29.6% | [5] 14.1% | [6] -17.2%

Cc1nc2ccc(Br)cc2c(=O)n1-c1ccc(N=Cc2ccccc2Cl)cc1
inactive: [1] 49.8% | [2] 16.5% | [3] 26.6% | [4] 19.6% | [5] 2.6% | [6] 34.8%

CN(C)C(=O)C1(C)CC2CCC1C2 (stereo unspecified)
inactive: [1] -2.25% | [2] -15.3% | [3] -8.65% | [4] 13.9% | [5] 2.8% | [6] -0.75%

O=C1NC(=O)C(c2ccc(Cl)cc2)(c2cccc(Cl)c2)N1 (stereo unspecified)
inactive: [1] 11.1% | [2] -16.5% | [3] 18.3% | [4] -11.8% | [5] 5.9% | [6] -5.9%

Cc1cc2c(c(C(=O)NCC(=O)N[C@@H](C)C(=O)OCc3ccccc3)c1)Oc1c(cc(C)cc1C(=O)NCC(=O)N[C@@H](C)C(=O)OCc1ccccc1)S2
inactive: [1] 26.4% | [2] 16.8% | [3] 23.8% | [4] 33% | [5] 19.6% | [6] 33.2%

O=C(OCCCCCCCCOC(=O)c1ccc([N+](=O)[O-])cc1)c1ccc([N+](=O)[O-])cc1
inactive: [1] 14.6% | [2] 2.15% | [3] 12.2% | [4] 4.1% | [5] -5.4% | [6] 5.9%

Cc1ccccc1OCC1COCN(Cc2ccccc2)CO1 (stereo unspecified)
inactive: [1] 18.8% | [2] 21.2% | [3] 28.1% | [4] 20.6% | [5] 6.95% | [6] 32.9%

O=C1CCC2(c3ccccc3)Nc3ncccc3N12 (stereo unspecified)
inactive: [1] 33% | [2] 2.8% | [3] 6.6% | [4] 3.85% | [5] 23% | [6] 27.8%

O=C1N=C(c2ccccc2)C(c2ccccc2)N1 (stereo unspecified)
inactive: [1] -9.3% | [2] 23.1% | [3] 12.9% | [4] -3.85% | [5] -0.4% | [6] 8.65%

CCCCC1NNC(CCCC)NN1 (stereo unspecified)
inactive: [1] 2.8% | [2] -15.2% | [3] -18.8% | [4] -25.8% | [5] -6.3% | [6] -1.4%

O=c1[nH]nc(S(=O)(=O)N2CCCC2)c(=O)[nH]1
inactive: [1] -10.9% | [2] -9% | [3] -10.7% | [4] -2.85% | [5] -4.15% | [6] -13.2%

C[n+]1c(-c2ccc(Cl)c(Cl)c2)c2cc(N)ccc2c2ccccc21
inactive: [1] 14.9% | [2] -22.6% | [3] 30.6% | [4] 3.9% | [5] 7.2% | [6] 14.4%

COc1cc(OC2OC(CO)C(O)C(O)C2O)c2c(O)c3c(=O)cc(C)oc3cc2c1 (stereo unspecified)
inactive: [1] 12.8% | [2] 19.4% | [3] 2.05% | [4] 20.7% | [5] 2.55% | [6] 3.8%

COc1cc(S(N)(=O)=O)c(OC)cc1N
inactive: [1] 21.1% | [2] -28.2% | [3] -11.4% | [4] 8.8% | [5] -5.6% | [6] -10.1%

COc1ccc(CCc2cc(OC)c(O)c(OC)c2)cc1
inactive: [1] 18.5% | [2] 14.8% | [3] 36% | [4] 19% | [5] 30.1% | [6] 41%

Cc1cc(C)n(-c2ccc([N+](=O)[O-])cn2)n1
inactive: [1] 4.55% | [2] 12% | [3] -1.3% | [4] -8.2% | [5] 9.85% | [6] 5.25%

CC1CC(C)SC(C)S1 (stereo unspecified)
inactive: [1] -30.6% | [2] -7.95% | [3] -10.1% | [4] -87.4% | [5] -2.7% | [6] -14.8%

Cc1cccc2nc(-c3ccccc3)ccc12
inactive: [1] -3.5% | [2] -11.6% | [3] 1.55% | [4] 5.6% | [5] 4.95% | [6] 4%

CN(C)CC1CCCCCCC1=O (stereo unspecified)
inactive: [1] -6.45% | [2] 12.7% | [3] -8.55% | [4] -8.1% | [5] -8.85% | [6] 12.8%

COCCN(CCOC)C1C2=C(CCCC2)OS(=O)(=O)C1c1ccccc1 (stereo unspecified)
inactive: [1] 26.9% | [2] -4.75% | [3] 6.45% | [4] 12.9% | [5] 3.2% | [6] 0.05%

CC1C2CC(C3(C)OCCO3)CCC2(C)CCC12OCCO2 (stereo unspecified)
inactive: [1] 1.65% | [2] 16.9% | [3] 3.15% | [4] 11.5% | [5] 2.9% | [6] 5.4%

O=C1NC(=O)C(=NC2C(=O)NC(=O)NC2=O)C(=O)N1
inactive: [1] 6.65% | [2] 29.4% | [3] 31.3% | [4] 1.5% | [5] 26.1% | [6] 19.8%

O=S(=O)(CS(=O)(=O)N1CCCCC1)N1CCCCC1
inactive: [1] -3.8% | [2] -5.4% | [3] -3.4% | [4] -9.7% | [5] 6.7% | [6] 0.95%

SC(S)(Cc1ccccc1)Cc1ccccc1
inactive: [1] -6.4% | [2] 2.2% | [3] 16.4% | [4] -9.65% | [5] 35.1% | [6] 1%

CN(C)S(=O)(=O)Oc1ccccc1N
inactive: [1] 5.9% | [2] -4.5% | [3] 20.9% | [4] 18.7% | [5] -5.15% | [6] 15.8%

O=C(NC1CCCCC1Cl)C1CCCCC1 (stereo unspecified)
inactive: [1] 17.1% | [2] 18.6% | [3] 2.15% | [4] 5.4% | [5] -6.7% | [6] -14.8%

COC(=O)C1(C2CCc3cc(OC)ccc3C2=O)NC(=S)NC(=O)C1C#N (stereo unspecified)
inactive: [1] -2.8% | [2] -4.45% | [3] -18.2% | [4] -4.05% | [5] -21.1% | [6] -6.65%

O=C1N(Cl)C2C(N1Cl)N(Cl)C(=O)N2Cl (stereo unspecified)
inactive: [1] 5.35% | [2] -9.55% | [3] -18.4% | [4] -2.9% | [5] 2.95% | [6] -12.6%

CC(C)SC(=O)C[Si](C)(C)C
inactive: [1] -5.8% | [2] 6.95% | [3] -2.9% | [4] -16.1% | [5] 26.7% | [6] -1.65%

O=C(O)CCCC/C=C/CCCCCCC1C=CCC1 (stereo unspecified)
inactive: [1] -23.4% | [2] -35.9% | [3] 9.8% | [4] 0.7% | [5] -3.65% | [6] 1.65%

CC(=O)OCCn1c(Cc2ccc(C)cc2)nn(C(C)=O)c1=O
inactive: [1] 16.6% | [2] 5.5% | [3] 11.8% | [4] 3.4% | [5] 5.9% | [6] -0.95%

CCCCCCCCOC1OC(COC(C)=O)C(OC(C)=O)C(OC(C)=O)C1OC(C)=O (stereo unspecified)
inactive: [1] -3% | [2] 3.75% | [3] -4.45% | [4] 6.75% | [5] -35.5% | [6] -6.95%

CC1(C)OC2OC(C3CC3)C(OCc3ccccc3)C2O1 (stereo unspecified)
inactive: [1] -4.35% | [2] -1.05% | [3] -7.55% | [4] -16% | [5] -10.7% | [6] -6.5%

COC(=O)c1ccc(C(=O)OC)nc1
inactive: [1] -7.45% | [2] -2.1% | [3] -0.2% | [4] -36.6% | [5] -25.6% | [6] -3.55%

CC1(C)CC(=O)C(C=NC(=O)c2ccncc2)=C(O)C1
inactive: [1] -25.1% | [2] 19.7% | [3] -3.55% | [4] -3.8% | [5] 14.9% | [6] -40.4%

NC(Cc1ccccc1)C(=O)Nc1ccccc1 (stereo unspecified)
inactive: [1] 18.3% | [2] -16% | [3] -7.3% | [4] 13.3% | [5] -22.1% | [6] 10.5%

COc1cc(C(=O)C/C(CCC(=O)Nc2ccccc2[N+](=O)[O-])=N\NC(=O)C(N)=O)ccc1O
inactive: [1] -20.5% | [2] 9.8% | [3] -47.4% | [4] 5.9% | [5] -16.2% | [6] -24.4%
